Screens (PubChem)
EBV gp42 block: blocks Epstein-Barr virus glycoprotein 42 binding; inhibition, % (tested at 21.74 µM); 220,000 tested, 0.42% active; Fluorescence polarization binding assay, mP read-out; Q1HVG2; AID 1085; in the data active = inhibition above about 50%
Target sequence (Q1HVG2 whole entry, looked up): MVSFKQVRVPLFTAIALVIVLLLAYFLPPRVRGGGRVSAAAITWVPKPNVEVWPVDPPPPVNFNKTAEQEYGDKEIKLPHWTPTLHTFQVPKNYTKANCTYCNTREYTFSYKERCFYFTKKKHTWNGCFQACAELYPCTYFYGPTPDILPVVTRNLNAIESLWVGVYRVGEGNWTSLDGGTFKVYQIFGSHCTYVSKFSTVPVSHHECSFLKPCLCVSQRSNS
BCLXL inh: Bcl-xL (human) inhibition | inhibition, % at 10.9 µM | AID 2129 | 320,000 tested, 0.7% active | Q07817 | GST-Bcl-xL / FITC-Bim BH3 peptide fluorescence polarization;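 active = inhibition above the mean of all tested compounds plus 3 SD, cutoff set per campaign, cut at about 30% in these data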;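 also: 0% = DMSO wells and 100% = unlabeled Bim-BH3 peptide competitor; inhibitors lower millipolarization by displacing the labeled peptide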
GLD-1 TGE inh: GLD-1-TGE RNA interaction inhibition (C. elegans); Q17339; purified GLD-1 + fluorescein TGE RNA, fluorescence polarization; inhibition, % at 5.96 µM; 320,000 tested, 0.44% active; AID 2280;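 active = percent inhibition above a per-plate cutoff, the plate mean of test compounds plus 3 SD, cut at about 30% in these data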;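 also: 0% = DMSO wells with GLD-1 and probe and 100% = wells lacking GLD-1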
MEX-5 binding: C. elegans MEX-5 TCR-2 RNA binding activity | activity score (negative = inhibition of binding), % at 10 µM | 300,000 tested, 0.38% active | MEX-5/FITC-TCR2 RNA binding, fluorescence polarization; hits give low values | Q9XUB2;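 active = inhibition past about -25% in most replicates, and total fluorescence under double the plate's negative control median, limit read from the data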;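 also: 0% = DMSO and -100% = 5 µM competing unlabeled TCR2 RNA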
E coli Lon inh: inhibits E. coli Lon protease | P0A9M0 | AID 602123 | 360,000 tested, 0.42% active | purified E. coli Lon protease, fluorescence polarization | inhibition, % at 7.94 µM; in the data active = inhibition above about 13%, passing the limit was not always enough;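 also: 0% = enzyme with probe and DMSO and 100% = no enzyme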
MCL1 BIM primary: inhibitors of human MCL1 binding to BIM-BH3 peptide; Q07820; GST-MCL1 / FITC-Bim-BH3 fluorescence polarization; inhibition, % at 10.9 µM; 320,000 tested, 0.68% active;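 active = inhibition above the mean inhibition of all tested compounds plus 3 SD, set per campaign, cut at about 40% in these data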;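 also: 0% = DMSO wells and 100% = unlabeled Bim-BH3 peptide control; higher means more loss of mP so more displacement of Bim peptide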
Target sequence (Q07820 whole entry, looked up): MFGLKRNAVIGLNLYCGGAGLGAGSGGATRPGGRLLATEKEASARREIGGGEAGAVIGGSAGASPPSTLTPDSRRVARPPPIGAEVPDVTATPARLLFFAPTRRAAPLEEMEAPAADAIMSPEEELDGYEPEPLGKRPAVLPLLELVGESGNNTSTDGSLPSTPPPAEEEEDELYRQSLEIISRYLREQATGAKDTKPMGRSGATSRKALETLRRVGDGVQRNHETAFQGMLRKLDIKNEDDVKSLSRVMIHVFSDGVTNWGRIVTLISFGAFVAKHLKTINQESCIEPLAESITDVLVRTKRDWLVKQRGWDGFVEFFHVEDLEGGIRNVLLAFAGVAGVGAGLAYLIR
Numbers without * were called inactive; i = inactive; ? = inconclusive; nt = no result given. This is a sample that favours compounds with a hit; in the whole collection about 1.4% have one here.

SMILES	EBV gp42 block	BCLXL inh	GLD-1 TGE inh	MEX-5 binding	E coli Lon inh	MCL1 BIM primary
CCN(CC)S(=O)(=O)c1cccc(C(=O)N/N=C2\CC(=O)CC(C)(C)C2)c1	-5	15	53*	-2	23	19
COc1cccc(OCC(=O)NC2CCS(=O)(=O)C2)c1 (stereo not given)	nt	nt	nt	nt	-14	nt
Cc1cccc[n+]1C1C(c2ccc([N+](=O)[O-])cc2)C(C#N)=C(C(=C=[N-])C#N)NC1(O)C1CC1 (stereo not given)	-23	31*	19	-6	-4	25
CC(=O)Oc1ccc(C(=O)[C@H]2[C@H]3C(=O)N(c4ccc(C)cc4)C(=O)[C@H]3[C@@H]3C=CC=NN32)cc1	-12	29	38*	8	-2	25
Cc1cc[n+](C2=C([O-])c3ccccc3C(=O)/C2=N\S(=O)(=O)c2cccs2)cc1C	-4	7	0	-34*	-1	4
COc1ccc(CN2C(=O)Cc3c2nc(N)c2c(N)nc(N4CCOCC4)c(C#N)c32)cc1	10	38*	12	-9	-15	47*
Cc1cc(C)n(-c2ccc(C(=O)N3CCN(S(=O)(=O)c4ccc(Br)cc4Cl)CC3)cc2)n1	nt	nt	nt	nt	-1	nt
O=C(O)c1cc(-c2ccco2)nc2ccccc12	-19	34*	14	-10	4	46*
COc1ccc2nc(SCC(C)=O)c(C#N)cc2c1	-10	32*	-8	?	-7	18
CCOC(=O)CN(C(=O)CNC(=O)c1ccco1)C(C(=O)NC1CCCC1)c1ccccc1OCC (stereo not given)	-17	2	14	1	-5	4
CCCSCCCNC(=O)CC1Oc2ccccc2NC1=O (stereo not given)	68*	2	-2	-1	8	-1
CN(Cc1ccccc1)C1CCNCC1	nt	0	0	0	0	-4
Cc1ccc(CCNC(=O)Cc2ccc(NC3=NC4CS(=O)(=O)CC4S3)cc2)cc1 (stereo not given)	nt	2	7	-2	-2	-1
NC(=O)c1ccc(Oc2cccc3cccnc23)c([N+](=O)[O-])c1	19	33*	6	-4	0	29
N=c1c(S(=O)(=O)c2ccc(Cl)cc2)cc2c(=O)n3ccccc3nc2n1C1CCCC1	nt	2	1	-35*	-6	23
COc1ccc2c(c1)SCCC2=O	-4	-2	1	0	-3	-12
O=C(CCc1ccccc1)Nc1ccccc1[N+](=O)[O-]	-6	1	4	0	-3	-9
CCOc1ccc(NCC(=O)N/N=C/C=C/c2ccccc2)cc1	9	1	6	0	-9	-2
N#Cc1ccc(-c2cccnc2)nc1SCC(=O)c1ccccc1	-17	36*	-87	4	-247	20
CCC(c1nnnn1C1CCCC1)N1CCN(Cc2ccccc2)CC1 (stereo not given)	-5	2	-11	0	-2	-4
N#CC1CC(c2ccc([N+](=O)[O-])cc2)=NN1c1ccc([N+](=O)[O-])cc1 (stereo not given)	94*	-38	-19	-14	-31	-73
CC1CN(Cc2c(O)ccc3c(=O)c(-c4ccccc4)coc23)CC(C)O1 (stereo not given)	0	4	0	1	-1	-3
CCS(=O)(=O)Nc1ccc2c(c1)OCO2	-4	41*	27	-1	-1	36
CCSc1sccc1C1C(C#N)=C(N)N(c2cccnc2)C2=C1C(=O)CCC2 (stereo not given)	2	31*	12	-1	-8	31
CCOc1ccc(-c2csc(NC(=O)CSC3=NC(=O)CN3C(C)=O)n2)c2ccccc12	130*	1	-7	0	-9	0
SMILES	EBV gp42 block	BCLXL inh	GLD-1 TGE inh	MEX-5 binding	E coli Lon inh	MCL1 BIM primary
Cc1cn(CC(=O)NCC(c2ccccc2)c2ccccc2)c(=O)[nH]c1=O	nt	nt	nt	nt	-6	nt
O=C(CSc1nc2ncccc2[nH]1)Nc1ccc2c(c1)OCO2	73*	2	2	0	-6	3
O=C1CCCC2=C1C(c1ccc(Br)cc1)c1c([nH]c(=S)[nH]c1=O)N2 (stereo not given)	-10	34*	8	1	4	6
CN=C1S/C(=C\c2ccc(N3CCCC3)c(F)c2)C(=O)N1C	-23	-7	-74	-59*	-15	-16
CCC/C(C#Cc1ccc(N(C)C)cc1)=C1/c2ccccc2C(=O)N1c1ccccc1	nt	nt	119*	nt	-163	nt
COC(=O)CCC(=O)OC1(C)C(=O)C=C2C=C(C3CC3)N(Cc3ccco3)C=C2C1=O (stereo not given)	26	37*	15	-13	12	42*
NC1=NC(=O)C2(COC(c3cccnc3)OC2)S1 (stereo not given)	-13	86*	5	-2	-3	6
Cc1cnc(C(=O)OCc2nc3ccsc3c(=O)[nH]2)cn1	nt	30*	14	nt	-26	36
CC(C)NC(=O)NC(=O)CSc1nncs1	-2	5	-6	2	-5	5
Cc1ccc(CNC(=O)c2ccc3c(=O)c(O)c(-c4ccc(C)cc4)[nH]c3c2)cc1	-16	2	2	-1	0	3
Cn1ncc(N)c1C(=O)Nc1cccc(C(F)(F)F)c1	-4	41*	4	-2	9	7
N#CC1(NC(=O)COC(=O)/C=C/c2ccc3ccccc3n2)CCCCC1	nt	32*	0	0	-6	-13
Cc1cc(C)c(NC(=O)COC(=O)c2cccc3c2C(=O)c2ccccc2C3=O)c(C)c1	-10	4	11	2	-7	9
CSc1ccc(C(=O)C2CCCN(C(=O)Cc3nonc3C)C2)cc1 (stereo not given)	-4	4	1	-3	4	-2
COc1ccc2nc(SC)c(C#N)cc2c1	2	3	-2	0	-8	1
O=Cc1ccc(N2CCCC2)c([N+](=O)[O-])c1	1	2	4	-8	2	-3
CC(=O)Oc1ccc(N2C(=O)c3cccc4c([N+](=O)[O-])ccc(c34)C2=O)cc1	nt	17	20	0	15	15
COc1ccc2c(c1)OCC1=C2CCC2(C)C(=O)CC=C12 (stereo not given)	-9	40*	39*	-13	nt	29
O=C(C1=NN(c2ccccc2)C2C(=O)N(c3ccccc3Cl)C(=O)C12)c1ccccc1 (stereo not given)	53*	12	-4	-28*	-22	-16
COc1ccc(NS(=O)(=O)c2csc(C(=O)N3CCCC3)c2)c(OC)c1	nt	7	-4	-2	-9	-6
COc1ccc2c(C=Nc3c(C)n(C)n(-c4ccccc4)c3=O)c(O)n(Cc3ccco3)c(=O)c2c1	78*	-10	19	-13	-11	-8
O=C(C[n+]1cc(Br)cc2ccccc21)c1ccccc1	nt	49*	-31	1	-116	45*
Cc1ccccc1Cn1ccc(NC(=O)c2cnn3c2NC(c2ccccc2)CC3C(F)(F)F)n1 (stereo not given)	1	5	-3	2	22*	0
CCN(CC)S(=O)(=O)c1ccc2c(c1)N(CC(=O)NCCN1CCOCC1)C(=O)CO2	nt	2	-2	1	1	0
